Reference: PubChem BioAssay (NCI)
About 83,000 compounds went through this panel and 20% of them were active in at least one assay; those are over-represented in the sample as a whole.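 Growth was measured after 48 h exposure to one concentration of compound in 96-well plates. Values under 10 count as active.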 Values without a mark were called inactive. Active and inactive are the calls of the source.

What follows are molecules tested on MDA-MB-468 breast (assay: NCI-60 one-dose screen, 48 h (100 = growth as untreated, 0 = no growth, -100 = all killed)). Details: 10 µM unless noted.
For `CCCCCCCCCCCCCC[n+]1cccc(C(N)=O)c1`, the growth was -59.9% (active).
`OCc1cnc2ccccc2c1NC1CCCCCC1` gave a growth of 59.8%.
Work on `O=C(Cc1ccc(F)cc1)c1ccccc1` yielded a growth of 127%.
`CCCCCCCCCCCCc1ccc([N+](CC)(CC)CC)cc1` was tested, and the growth was -5.49% (active).
With `CCOc1ccc(/C=C\C(=O)O)cc1` the growth was 121%.
For `CN(C)CCC(=O)c1ccc([N+](=O)[O-])cc1`, the growth was 86.5%.
Work on `CCOC(=O)c1cc(C(=O)c2cc(OC)cc(OC)c2)n2nc(C)ccc12` yielded a growth of 29.8%.
With `COc1ccc(-c2nc3c(c(=O)n2C(C)=O)C(c2ccc(Cl)cc2)c2sc4c(Cl)cccc4c2O3)cc1` (stereo not given) the growth was 5.77% (active).
`CCN1C(=O)/C(=C/C=C/N(C)c2ccccc2)SC1=S` was tested, and the growth was 89.1%.
With `O=C1Nc2ccccc2/C1=C/c1cn(CC(O)Cn2cc(/C=C3\C(=O)Nc4ccccc43)c3ccccc32)c2ccccc12` (stereo not given) the growth was -84.8% (active).
For `CCCCCCCC/C=C/CCCCCCCC1=NC(C)(C)CN1c1ccccc1`, the growth was 85.7%.
With `C=CCn1c(SCC(=O)Nc2ccc(C(=O)/C=C/c3cc4cc(OC)ccc4nc3Cl)cc2)nnc1-c1ccc(Br)cc1` the growth was 85.7%.
For `COc1ccc(/C=N/OCC(O)CN2CCC(O)CC2)cc1OC1CCCC1` (stereo not given), the growth was 117%.
For `Fc1ccc(CNc2c3ccccc3nc3ccccc23)cc1F`, the growth was -10.7% (active).
For `CC1=NOC(=O)/C1=C\c1ccc(O)cc1`, the growth was 103%.
For `CS(=O)(=O)c1nccc(-c2c(-c3cccc(OCCc4ccccc4)c3)nc3sccn23)n1`, the growth was 20.2%.
In the case of `O=c1[nH]c2cc(Cl)c(Cl)cc2n2cc3ncccc3c12`, the growth is reported as 0.904% (active).
Work on `COc1cc(/C=C/C(=O)c2cc(OC)c(OC)c(OC)c2)ccc1OCc1ccccc1` yielded a growth of 21.5%.
In the case of `C=C(c1ccc(N(C)C)cc1)c1ccc(N(C)C)cc1`, the growth is reported as -30.9% (active).
In the case of `NC(=O)C1=C[C@H]2[C@H]3C=C[C@@]2(O)C(=O)O[C@@H]3O1`, the growth is reported as -5.42% (active).
Work on `CC(C)C(=O)Nc1ccc(-c2nc(-c3cccc(O)c3)c(-c3ccnc(Br)c3)[nH]2)cc1` yielded a growth of 15.1%.
With `OCc1cc(CN2CCCCC2)c(O)c2ncccc12` the growth was 76.7%.
With `O=c1[nH][n+](-c2ccc(Cl)cc2)no1` the growth was 93.2%.
With `Cc1cccc(NC(=O)CSc2nc3ccc([N+](=O)[O-])cc3[nH]2)c1` the growth was 48.6%.
With `COc1cc(/C=C/C(=O)C2=C(/C=C/c3ccc(O)c(OC)c3)NC(=O)NC2c2ccc(O)c(OC)c2)ccc1O` (stereo not given) the growth was 88.7%.
For `O=c1[nH]c2cc(Cl)c(Cl)cc2o1`, the growth was 111%.
Molecule `O=C(C(=O)c1cc(Br)ccc1O)c1cc(Br)ccc1O` has a growth of 29.5%.
For `CCOC(=O)c1c2c(n3ccccc13)C(=O)c1ncccc1C2=O`, the growth was 80.8%.
Work on `C=CC(=O)Nc1cccc(-c2nc(SC)nc(Nc3cccc(OC)c3)c2C#N)c1` yielded a growth of 69.7%.
With `COc1ccc(CN2c3ccccc3CCc3ccccc32)cc1F` the growth was 4.48% (active).
Molecule `CCc1cnc(=S)n(-c2ccccc2)c1` has a growth of 117%.
Work on `O=C(Nc1ccccc1)c1sc(-c2ccccc2)cc1O` yielded a growth of 107%.
In the case of `Nc1ccccc1-c1cc2c(c3c1[nH]c1ccccc13)CCCCC2`, the growth is reported as 98.2%.
Molecule `NC(=O)c1cccc(-n2ccc3cc(NC(=O)Nc4ccc(Cl)c(C(F)(F)F)c4)ccc32)n1` has a growth of 47%.
`Cc1ccc(/C=C2\CN(C(=O)C(Cl)Cl)C/C(=C\c3ccc(C)cc3)C2=O)cc1` was tested, and the growth was -65.9% (active).
With `O=C(/C=C\c1ccc(OCCCCCC[P+](c2ccccc2)(c2ccccc2)c2ccccc2)cc1)c1ccc2c(c1)OCCO2` the growth was -38.6% (active).
Work on `CC(=O)OC1CC2C(C)(C)OC3CC(=O)OCC32C2CCC3(C)C(=CCC3c3ccoc3)C12C` (stereo not given) yielded a growth of 39.1%.
For `CC(C)(C)c1[nH]nc2c1C(c1cc3ccccc3[nH]c1=O)Nc1cc(C(=O)Nc3ccc(Cl)cc3)ccc1N2` (stereo not given), the growth was -15.9% (active).
Work on `COc1ccc(OC2=CC(=O)c3ccc(C)nc3C2=O)cc1` yielded a growth of 86.2%.
`Nc1ccc(C(=O)/C=C/c2ccccc2)cc1` showed a growth of 87.4%.
